According to PubChem BioAssay (EPA / NIEHS):
“And” between values parts separate entries of the source, which are not always exact repeats. Identical values can stand only once. Where a structure was tested more than once in an assay, its records may differ in their call. The source made the active and inactive calls. Rule for the calls: active = hit-call score of the fitted dose curve at least 0.9, where 1 is the maximum; inactive = score below 0.9.

Legend:
[1] = ATG_GRE_CIS: Attagene CIS-FACTORIAL HepG2 Assay for human Glucocorticoid Response Elements (GRE) (AID 2282947); conditions: HepG2 GRE cis-reporter, Attagene multiplex mRNA; actives raise or lower the signal
How it was run: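 HepG2, transient cis-reporter transfection, 24 h. Reporter mRNA: RT-PCR then CE, fluorescence. Fit both directions vs DMSO.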

[2] = ATG_ISRE_CIS: Attagene CIS-FACTORIAL HepG2 Assay for human Interferon Regulatory Factor 1 (IRF1) binding to an Interferon-Stimulated Response Element (ISRE) (AID 2282948); conditions: HepG2 ISRE cis-reporter (Attagene), mRNA transcription readout; actives raise or lower the signal
How it was run: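 Read-out: fluorescent RT-PCR products resolved by capillary electrophoresis, reporting endogenous transcription factor activity via ISRE-driven reporter mRNA in transfected HepG2 cells dosed for 24 h; gain or loss fitted relative to DMSO.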

[3] = ATG_M_32_CIS: Attagene CIS-FACTORIAL HepG2 Assay for M32 Transcription Factor (Internal Marker) (AID 2282949); conditions: HepG2 Attagene cis-factorial M32 reporter, mRNA; actives raise or lower the signal;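 note: background control marker of the multiplexed CIS panel rather than a real target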
How it was run: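 Transient MRTU transfection of HepG2; 24 h compound treatment; TriZol RNA, oligo(dT) RT, reporter PCR, 6-FAM primer extension, HpaI cut, CE. Gain/loss of signal vs DMSO.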

[4] = ATG_M_06_CIS: Attagene CIS-FACTORIAL HepG2 Assay for M06 Transcription Factor (Internal Marker) (AID 2282950); conditions: HepG2 Attagene CIS-FACTORIAL M06 internal marker reporter; actives raise or lower the signal
How it was run: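 Serves as a background control readout. Transfected HepG2 exposed to compounds for 24 h, then reporter transcripts quantified by fluorescent RT-PCR and capillary electrophoresis. Both directions fitted against DMSO baseline.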

[5] = molecular target: Hypoxia-inducible factor 1-alpha (Homo sapiens) (UniProt Q16665); assay: ATG_HIF1a_CIS: Attagene CIS-FACTORIAL HepG2 Assay for human Hypoxia Inducible Factor 1 (HIF1A) (AID 2282951); conditions: HepG2 Attagene cis-factorial HIF1a reporter transcription; actives raise or lower the signal
Sequence of Hypoxia-inducible factor 1-alpha (Homo sapiens) (Q16665 whole entry, looked up): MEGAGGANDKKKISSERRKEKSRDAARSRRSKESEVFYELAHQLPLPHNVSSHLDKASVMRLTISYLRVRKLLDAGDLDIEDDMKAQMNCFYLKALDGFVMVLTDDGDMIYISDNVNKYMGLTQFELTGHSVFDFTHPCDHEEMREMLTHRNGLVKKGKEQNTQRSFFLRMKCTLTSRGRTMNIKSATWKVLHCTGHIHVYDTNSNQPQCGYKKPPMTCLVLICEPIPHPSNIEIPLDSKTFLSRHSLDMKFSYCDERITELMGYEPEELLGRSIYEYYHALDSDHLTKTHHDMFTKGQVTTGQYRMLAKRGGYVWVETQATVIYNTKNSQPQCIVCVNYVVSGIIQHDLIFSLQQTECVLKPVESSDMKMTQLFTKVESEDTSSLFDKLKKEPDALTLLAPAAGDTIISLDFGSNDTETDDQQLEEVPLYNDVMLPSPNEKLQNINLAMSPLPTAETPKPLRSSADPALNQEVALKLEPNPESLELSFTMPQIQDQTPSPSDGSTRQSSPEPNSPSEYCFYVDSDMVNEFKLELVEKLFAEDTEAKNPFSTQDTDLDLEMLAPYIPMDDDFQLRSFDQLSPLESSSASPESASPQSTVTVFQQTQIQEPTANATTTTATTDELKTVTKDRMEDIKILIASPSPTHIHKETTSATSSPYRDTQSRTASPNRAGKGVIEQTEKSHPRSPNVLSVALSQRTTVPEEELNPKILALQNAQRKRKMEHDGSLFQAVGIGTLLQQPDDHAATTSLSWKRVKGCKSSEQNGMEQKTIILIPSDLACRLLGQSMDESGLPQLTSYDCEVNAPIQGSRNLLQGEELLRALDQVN
How it was run: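 Measures endogenous transcription-factor activity through cis-regulated reporter mRNA in HepG2. Cells dosed 24 h; transcripts quantified by RT-PCR with 6-FAM-labelled products separated by capillary electrophoresis; DMSO serves as negative control.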

[6] = molecular target: Hepatocyte nuclear factor 6 (Homo sapiens) (UniProt Q9UBC0); assay: ATG_HNF6_CIS: Attagene CIS-FACTORIAL HepG2 Assay for human Hepatocyte Nuclear Factor 6 (HNF6) (AID 2282952); conditions: HepG2 Attagene cis-factorial HNF6 reporter transcription; actives raise or lower the signal
Sequence of Hepatocyte nuclear factor 6 (Homo sapiens) (Q9UBC0 whole entry, looked up, the tested form may be a part): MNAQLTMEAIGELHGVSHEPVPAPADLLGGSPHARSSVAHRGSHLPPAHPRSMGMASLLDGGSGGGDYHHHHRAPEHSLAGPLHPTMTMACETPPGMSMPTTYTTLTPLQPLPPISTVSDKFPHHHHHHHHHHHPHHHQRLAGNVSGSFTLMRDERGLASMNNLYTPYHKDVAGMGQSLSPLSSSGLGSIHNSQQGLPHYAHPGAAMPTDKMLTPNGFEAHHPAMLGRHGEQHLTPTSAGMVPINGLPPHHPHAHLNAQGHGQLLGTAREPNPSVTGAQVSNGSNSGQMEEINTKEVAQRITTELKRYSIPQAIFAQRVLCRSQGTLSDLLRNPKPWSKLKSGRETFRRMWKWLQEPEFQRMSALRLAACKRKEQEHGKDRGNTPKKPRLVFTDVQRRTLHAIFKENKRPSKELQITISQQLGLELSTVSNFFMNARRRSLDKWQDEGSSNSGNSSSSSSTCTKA
How it was run: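 Twenty-four-hour chemical treatment of reporter-transfected HepG2 cells precedes RNA isolation, DNase-treated reverse transcription and PCR of reporter sequences. Labelled fragments are sized by capillary electrophoresis and fitted bidirectionally versus DMSO.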

[7] = molecular target: Heat shock factor protein 1 (Homo sapiens) (UniProt Q00613); assay: ATG_HSE_CIS: Attagene CIS-FACTORIAL HepG2 Assay for human Heat Shock Transcription Factor 1 (HSE) (AID 2282953); conditions: HepG2 HSE cis-reporter, Attagene RNA transcription; actives raise or lower the signal
Sequence of Heat shock factor protein 1 (Homo sapiens) (Q00613 whole entry, looked up): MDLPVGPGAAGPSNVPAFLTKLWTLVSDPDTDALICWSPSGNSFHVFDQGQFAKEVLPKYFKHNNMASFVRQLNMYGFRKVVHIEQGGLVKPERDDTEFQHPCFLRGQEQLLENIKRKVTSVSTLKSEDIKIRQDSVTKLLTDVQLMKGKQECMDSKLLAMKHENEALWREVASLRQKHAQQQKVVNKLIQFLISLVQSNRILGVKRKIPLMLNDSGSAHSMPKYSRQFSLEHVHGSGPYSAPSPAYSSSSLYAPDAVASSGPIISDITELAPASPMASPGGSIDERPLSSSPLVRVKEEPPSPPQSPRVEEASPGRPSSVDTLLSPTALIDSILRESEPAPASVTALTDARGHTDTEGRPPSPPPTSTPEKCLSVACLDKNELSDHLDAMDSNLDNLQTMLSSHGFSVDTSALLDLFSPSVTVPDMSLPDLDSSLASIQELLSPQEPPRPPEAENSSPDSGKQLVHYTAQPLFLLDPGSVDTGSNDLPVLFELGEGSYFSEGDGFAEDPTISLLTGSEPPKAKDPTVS
How it was run: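 Endogenous transcription factor activity in transiently transfected HepG2, read as reporter mRNA by RT-PCR with fluorescent capillary electrophoresis after 24 h. Gain or loss of signal fitted versus DMSO baseline.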

[8] = ATG_MRE_CIS: Attagene CIS-FACTORIAL HepG2 Assay for human Metal Responsive Element (MRE) (AID 2282954); conditions: HepG2 MRE cis-reporter transcription, Attagene multiplex; actives raise or lower the signal
How it was run: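 Readout: capillary electrophoresis of 6-FAM-labelled, HpaI-digested RT-PCR reporter products. System: HepG2 cells carrying transient multiplexed cis reporters, dosed 24 h. Analysis: bidirectional fit, DMSO baseline.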

[9] = molecular target: Paired box protein Pax-6 (Homo sapiens) (UniProt P26367); assay: ATG_Pax6_CIS: Attagene CIS-FACTORIAL HepG2 Assay for human Paired Box 6 (PAX6) (AID 2282956); conditions: HepG2 CIS-FACTORIAL PAX6 reporter transcription, RNA readout; actives raise or lower the signal
Sequence of Paired box protein Pax-6 (Homo sapiens) (P26367 whole entry, looked up): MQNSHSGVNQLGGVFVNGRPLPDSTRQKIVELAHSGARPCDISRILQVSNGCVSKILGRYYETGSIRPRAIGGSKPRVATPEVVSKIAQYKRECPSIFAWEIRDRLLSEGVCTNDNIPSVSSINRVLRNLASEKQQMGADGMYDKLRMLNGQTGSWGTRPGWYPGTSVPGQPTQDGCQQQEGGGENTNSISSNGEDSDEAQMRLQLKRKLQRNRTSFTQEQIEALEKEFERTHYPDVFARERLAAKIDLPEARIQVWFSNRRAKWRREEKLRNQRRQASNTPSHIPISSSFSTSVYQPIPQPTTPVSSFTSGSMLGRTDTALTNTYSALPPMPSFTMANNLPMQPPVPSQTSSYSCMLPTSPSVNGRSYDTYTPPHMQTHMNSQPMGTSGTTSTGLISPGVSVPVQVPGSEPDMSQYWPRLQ
How it was run: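 Readout: reporter transcript fluorescence after RT-PCR and capillary electrophoresis. Cells: HepG2, transiently transfected with cis-regulated MRTUs. Exposure 24 h. Gain or loss of signal fitted bidirectionally relative to DMSO.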

[10] = ATG_PXRE_CIS: Attagene CIS-FACTORIAL HepG2 Assay for human Pregnane X Receptor Element (PXRE) (AID 2282957); conditions: HepG2 Attagene CIS-FACTORIAL PXRE reporter, mRNA; actives raise or lower the signal
How it was run: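 Bidirectional activity, baselined to DMSO, derived from reporter mRNA fluorescence (RT-PCR plus capillary electrophoresis) in HepG2 cells bearing cis-promoter reporter units, 24 h exposure.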

[11] = ATG_PPRE_CIS: Attagene CIS-FACTORIAL HepG2 Assay for human Peroxisome Proliferator-activated Response Element (PPRE) (AID 2282958); conditions: HepG2 PPRE cis-element reporter, Attagene transcription factor profiling; actives raise or lower the signal
How it was run: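 Cells are first transfected transiently with the multiplexed reporter library, then dosed for 24 h. Total RNA is reverse-transcribed, amplified, fluorescently end-labeled and HpaI-cut before capillary electrophoresis; activity is fitted bidirectionally against DMSO controls.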

[12] = ATG_RORE_CIS: Attagene CIS-FACTORIAL HepG2 Assay for human RAR-related Orphan Receptor Element (RORE) (AID 2282959); conditions: HepG2 Attagene cis-factorial RORE reporter, mRNA; actives raise or lower the signal
How it was run: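 Cells were HepG2 carrying transfected cis-regulated reporter constructs, dosed for 24 hours. Total RNA was reverse-transcribed and reporter cDNA amplified, fluorescently labeled and sized by capillary electrophoresis. Activity was fitted bidirectionally relative to DMSO.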

[13] = ATG_Sox_CIS: Attagene CIS-FACTORIAL HepG2 Assay for human SRY-box transcription factor (SOX) (AID 2282960); conditions: HepG2 Attagene cis-factorial SOX reporter, mRNA; actives raise or lower the signal
How it was run: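 Transient MRTU transfection of HepG2; 24 h compound incubation; TriZol RNA, oligo(dT) RT, PCR, 6-FAM primer extension, HpaI cut, CE. Bidirectional fit, DMSO = baseline.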

[14] = molecular target: Transcription factor Sp1 (Homo sapiens) (UniProt P08047); assay: ATG_Sp1_CIS: Attagene CIS-FACTORIAL HepG2 Assay for human Specificity Protein 1 (Sp1) (AID 2282961); conditions: HepG2 Sp1 cis-reporter transcription, actives raise or lower the signal
Sequence of Transcription factor Sp1 (Homo sapiens) (P08047 whole entry, looked up): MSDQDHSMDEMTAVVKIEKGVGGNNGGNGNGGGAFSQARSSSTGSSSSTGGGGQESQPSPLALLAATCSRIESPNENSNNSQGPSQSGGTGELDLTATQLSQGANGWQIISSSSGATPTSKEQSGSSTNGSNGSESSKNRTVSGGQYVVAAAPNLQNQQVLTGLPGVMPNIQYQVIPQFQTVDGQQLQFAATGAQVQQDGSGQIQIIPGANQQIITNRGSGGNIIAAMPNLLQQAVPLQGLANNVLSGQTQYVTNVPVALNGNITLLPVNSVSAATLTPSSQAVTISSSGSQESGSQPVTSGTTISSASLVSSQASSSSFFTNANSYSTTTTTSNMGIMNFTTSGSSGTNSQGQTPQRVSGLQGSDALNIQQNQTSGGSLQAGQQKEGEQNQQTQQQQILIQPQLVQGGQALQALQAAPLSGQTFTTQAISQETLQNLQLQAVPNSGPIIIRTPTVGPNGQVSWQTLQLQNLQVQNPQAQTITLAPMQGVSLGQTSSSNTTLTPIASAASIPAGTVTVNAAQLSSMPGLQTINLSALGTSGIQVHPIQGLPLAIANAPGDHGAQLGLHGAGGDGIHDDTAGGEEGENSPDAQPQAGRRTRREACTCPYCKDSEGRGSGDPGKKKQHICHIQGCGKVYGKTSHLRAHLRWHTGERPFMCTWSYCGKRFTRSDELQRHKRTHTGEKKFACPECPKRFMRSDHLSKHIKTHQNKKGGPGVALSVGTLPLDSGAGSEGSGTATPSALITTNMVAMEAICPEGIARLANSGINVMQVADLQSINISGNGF
How it was run: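 Endogenous Sp1 activity was gauged in human liver HepG2 cells bearing transfected reporter units under a cis-regulating promoter. After 24 h dosing, reporter mRNA was quantified by RT-PCR with capillary electrophoresis, and activity fitted bidirectionally versus DMSO.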

[15] = ATG_SREBP_CIS: Attagene CIS-FACTORIAL HepG2 Assay for human Sterol Regulatory Element Binding (SREBP) (AID 2282962); conditions: HepG2 Attagene cis-factorial SREBP reporter, mRNA; actives raise or lower the signal
How it was run: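 Readout: fluorescent reporter-transcript peaks resolved by capillary electrophoresis after RT-PCR. Cells were human HepG2 carrying transfected cis-promoter reporter constructs, dosed for 24 h. Gain or loss of signal was fitted against DMSO controls.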

[16] = molecular target: Signal transducer and activator of transcription 3 (Homo sapiens) (UniProt P40763); assay: ATG_STAT3_CIS: Attagene CIS-FACTORIAL HepG2 Assay for human Signal Transducer and Activator of Transcription 3 (STAT3) (AID 2282963); conditions: HepG2, Attagene cis-factorial STAT3 reporter transcription; actives raise or lower the signal
Sequence of Signal transducer and activator of transcription 3 (Homo sapiens) (P40763 whole entry, looked up): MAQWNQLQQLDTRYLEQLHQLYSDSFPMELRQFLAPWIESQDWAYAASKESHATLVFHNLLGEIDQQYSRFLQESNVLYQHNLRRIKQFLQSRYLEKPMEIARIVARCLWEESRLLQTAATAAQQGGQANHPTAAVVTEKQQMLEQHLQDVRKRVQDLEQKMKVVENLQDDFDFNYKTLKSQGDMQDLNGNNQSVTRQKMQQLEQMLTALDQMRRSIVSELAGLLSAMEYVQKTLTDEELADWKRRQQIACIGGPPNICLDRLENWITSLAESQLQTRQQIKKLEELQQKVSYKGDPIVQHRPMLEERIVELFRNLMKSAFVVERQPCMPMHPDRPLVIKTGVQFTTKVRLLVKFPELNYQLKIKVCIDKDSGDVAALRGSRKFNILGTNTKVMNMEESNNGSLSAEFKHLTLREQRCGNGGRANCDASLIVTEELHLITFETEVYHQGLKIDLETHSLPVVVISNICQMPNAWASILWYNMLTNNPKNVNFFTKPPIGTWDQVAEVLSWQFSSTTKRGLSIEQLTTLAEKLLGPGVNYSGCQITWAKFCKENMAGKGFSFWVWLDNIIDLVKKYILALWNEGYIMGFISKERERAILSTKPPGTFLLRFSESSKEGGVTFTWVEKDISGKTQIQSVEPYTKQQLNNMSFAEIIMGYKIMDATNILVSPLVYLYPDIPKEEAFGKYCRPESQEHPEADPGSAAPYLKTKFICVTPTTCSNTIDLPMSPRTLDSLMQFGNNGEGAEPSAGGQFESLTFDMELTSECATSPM
How it was run: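 Uses human liver HepG2 transiently carrying cis-regulated reporter transcription units. Following 24 h dosing, reporter mRNA induction was detected by RT-PCR and capillary electrophoresis, analysed bidirectionally versus DMSO.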

[17] = ATG_TA_CIS: Attagene CIS-FACTORIAL HepG2 Assay for human TA Basal Promoter (AID 2282964); conditions: HepG2 Attagene CIS-factorial TA basal promoter reporter; actives raise or lower the signal
How it was run: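 Background-control readout: TA basal promoter reporter mRNA, fitted in both directions relative to DMSO. Measured by RT-PCR and capillary electrophoresis 24 hours after treating HepG2 human liver cells transiently carrying multiplexed cis-regulated reporter constructs.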

[18] = ATG_TCF_b_cat_CIS: Attagene CIS-FACTORIAL HepG2 Assay for human T-Cell-Factor with beta-catenin (TCF/b-cat) (AID 2282965); conditions: HepG2 TCF/beta-catenin cis-reporter transcription, actives raise or lower the signal
How it was run: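 Using capillary electrophoresis as the read-out, labelled reporter cDNA fragments from transiently transfected HepG2 were sized and quantified. Exposure lasted 24 hours; activity in either direction was referenced to DMSO.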

[19] = molecular target: Bile acid receptor (Homo sapiens) (UniProt Q96RI1); assay: ATG_IR1_CIS: Attagene CIS-FACTORIAL HepG2 Assay for human Nuclear Receptor Subfamily 1 Group H Member 4 (NR1H4), IR1 submotif (AID 2282946); conditions: IR1 reporter transcription, actives raise or lower the signal
Sequence of Bile acid receptor (Homo sapiens) (Q96RI1 whole entry, looked up): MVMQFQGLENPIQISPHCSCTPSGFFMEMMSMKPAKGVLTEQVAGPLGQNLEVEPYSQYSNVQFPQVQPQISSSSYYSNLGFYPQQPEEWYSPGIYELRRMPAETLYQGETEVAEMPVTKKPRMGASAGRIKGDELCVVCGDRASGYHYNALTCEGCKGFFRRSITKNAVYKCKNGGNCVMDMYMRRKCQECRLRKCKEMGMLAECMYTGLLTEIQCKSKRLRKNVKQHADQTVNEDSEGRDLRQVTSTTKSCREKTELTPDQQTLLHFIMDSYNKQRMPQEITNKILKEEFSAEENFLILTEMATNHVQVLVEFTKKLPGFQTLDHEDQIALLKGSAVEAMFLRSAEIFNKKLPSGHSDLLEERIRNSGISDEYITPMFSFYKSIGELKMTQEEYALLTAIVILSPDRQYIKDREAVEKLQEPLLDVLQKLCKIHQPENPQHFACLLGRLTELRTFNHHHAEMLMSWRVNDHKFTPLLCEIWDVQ
How it was run: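 Readout: reporter transcript levels by RT-PCR with fluorescent capillary electrophoresis, from HepG2 cells transiently transfected with multiplexed cis-regulated reporters and dosed 24 h. Gain- or loss-of-signal fitted versus DMSO negative control.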

[20] = ATG_PBREM_CIS: Attagene CIS-FACTORIAL HepG2 Assay for human Phenobarbital-responsive Enhancer Module (PBREM) (AID 2282955); conditions: HepG2 PBREM cis-reporter, Attagene multiplexed transcription; actives raise or lower the signal
How it was run: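 Fluorescence of labelled reporter cDNA fragments, resolved by capillary electrophoresis, gives mRNA induction in transfected HepG2 cells treated for 24 h; DMSO serves as negative control and baseline.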

Measured: AC50

CCC(=O)O[C@H]1CC[C@H]2[C@@H]3CCC4=CC(=O)CC[C@]4(C)[C@H]3CC[C@]12C
inactive: [1] | [2] | [3] | [4] | [5] | [6] | [9] | [11] | [12] | [13] | [14] | [16] | [17] | [18]
active: [1] 157 µM | [2] 100 µM and 131 µM | [5] 100 µM and 122 µM | [6] 169 µM and 187 µM | [7] 159 µM [middle of 4 runs] | [8] 136 µM [middle of 4 runs] | [9] 132 µM and 100 µM | [10] 26.7 µM [middle of 4 runs] | [12] 119 µM | [13] 152 µM | [14] 164 µM and 181 µM | [15] 137 µM [middle of 4 runs] | [17] 100 µM and 129 µM | [18] 100 µM and 92.5 µM

Cc1cccc(C)c1N
not listed: [20]
inactive: all other assays above

NS(=O)(=O)C(F)(F)C(F)(F)C(F)(F)C(F)(F)C(F)(F)C(F)(F)C(F)(F)C(F)(F)F
inactive: [19] | [1] | [2] | [3] | [4] | [5] | [6] | [9] | [10] | [11] | [12] | [13] | [16] | [17] | [18]
active: [19] 9.66 µM | [2] 91.1 µM and 35.8 µM | [5] 8.26 µM | [6] 96.7 µM | [7] 59.8 µM and 115 µM and 28.3 µM | [8] 52.2 µM and 39.2 µM and 50 µM | [9] 54.8 µM and 92.1 µM | [10] 246 µM | [11] 38.7 µM and 25.8 µM | [12] 78 µM | [13] 83.8 µM | [14] 24.4 µM and 38.7 µM and 27.6 µM | [18] 150 µM

C1CC2OC2CC1C1CO1 (configuration not stated)
active: [10] 59.2 µM
not listed: [1]
inactive: all other assays above

C[C@]12CCC(=O)C=C1CC[C@@H]1[C@@H]2CC[C@@]2(C)[C@H]1CC[C@]2(C)O
inactive: [19] | [1] | [2] | [3] | [4] | [5] | [6] | [7] | [8] | [9] | [11] | [12] | [13] | [14] | [16] | [17] | [18]
active: [8] 132 µM and 129 µM and 79.4 µM | [18] 55.7 µM and 15.9 µM

Cc1cc2c3c(c1)C(c1ccccc1)=N[C@@H](NC(=O)c1ccncc1)C(=O)N3CC2
active: [2] 102 µM | [5] 72.4 µM | [8] 77.1 µM | [9] 100 µM | [10] 0.909 µM | [12] 6.95 µM | [14] 181 µM | [15] 19.9 µM | [17] 100 µM | [18] 35.8 µM
inactive: [19] | [3] | [4] | [6] | [7] | [11] | [13] | [16]

CCCCCCCCOC(=O)c1ccccc1C(=O)OCCCCCCCC
active: [5] 40.1 µM | [10] 5.64 µM
not listed: [1] | [15] | [20]
inactive: all other assays above

C[C@]12CCC(=O)C=C1CC[C@@H]1[C@@H]2CC[C@]2(C)C(=O)CC[C@@H]12
active: [10] 15.2 µM and 27.7 µM and 15.3 µM
inactive: [19] | [2] | [3] | [4] | [6] | [7] | [8] | [9] | [10] | [11] | [12] | [13] | [14] | [16] | [17] | [18]

N#Cc1ccc(N(CC(N)=O)CC(F)(F)F)cc1C(F)(F)F
not listed: [1] | [15] | [20]
inactive: all other assays above
